In PubChem BioAssay AID1159580 (chemical genetic matrix, 2015):
Values joined by “and” are separate entries in the source; they are usually repeats but may differ in a detail not shown here. Identical values can stand only once. The campaign covered roughly 5,500 compounds. About 2,000 (36%) were called active. Inconclusive results (about 18%) are left out. Rule as the data show it: active = normalized growth mostly below about 0.91 (no sharp cut-off); inconclusive = no clear call, values can overlap the other calls; inactive = mostly above about 0.92. The list shows a part of the results.

Assay: chemical genetic growth profiling, strain panel (AID 1159580);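 also: tested at 20 µM; growth read once vehicle control cultures reached saturation at 30 °C; 1 = growth at the plate median or of vehicle wells; lower values mean less growth of the strain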
Details: growth OD

Measured: normalized growth

CN(C)CCC(c1ccc(Br)cc1)c1ccccn1 (centres undefined)
inactive: S. cerevisiae deletion strains, locus YKL009W, strain mrt4, hits give low values 0.99 | S. cerevisiae deletion strains, locus YKL068W, hits give low values 1.01 | S. cerevisiae deletion strains, locus YKL085W, strain MDH1 (second series), hits give low values 1.02 | S. cerevisiae deletion strains, locus YKL085W, strain MDH1, hits give low values 1.02 | S. cerevisiae deletion strains, locus YKL160W, strain elf1, hits give low values 0.981 | S. cerevisiae deletion strains, locus YKL190W, strain CNB1, hits give low values 0.995 | S. cerevisiae deletion strains, locus YKR001C, strain vps1, hits give low values 0.964 | S. cerevisiae deletion strains, locus YKR026C, strain gcn3, hits give low values 0.986 | S. cerevisiae deletion strains, locus YLL001W, strain dnm1, hits give low values 0.998 | S. cerevisiae deletion strains, locus YLL026W, hits give low values 0.987 | S. cerevisiae deletion strains, locus YLL041C, strain sdh2, hits give low values 0.981 | S. cerevisiae deletion strains, locus YLR027C, strain aat2, hits give low values 0.99 | S. cerevisiae deletion strains, locus YLR039C, strain RIC1, hits give low values 0.999 | S. cerevisiae deletion strains, locus YLR058C, strain SHM2, hits give low values 0.991 | S. cerevisiae deletion strains, locus YLR102C, strain apc9, hits give low values 0.992 | S. cerevisiae deletion strains, locus YLR113W, strain HOG1, hits give low values 1.01 | S. cerevisiae deletion strains, locus YLR221C, strain rsa3, hits give low values 0.999 | S. cerevisiae deletion strains, locus YLR258W, strain gsy2, hits give low values 0.969 | S. cerevisiae deletion strains, locus YLR262C, strain YPT6 (second series), hits give low values 0.999 | S. cerevisiae deletion strains, locus YLR262C, strain YPT6, hits give low values 1.03 | S. cerevisiae deletion strains, locus YLR268W, strain sec22, hits give low values 0.956 | S. cerevisiae deletion strains, locus YLR320W, strain mms22, hits give low values 1.03 | S. cerevisiae deletion strains, locus YLR330W, strain CHS5, hits give low values 0.992 | S. cerevisiae deletion strains, locus YLR342W, strain FKS1 (second series), hits give low values 0.985 | S. cerevisiae deletion strains, locus YLR342W, strain FKS1, hits give low values 0.986 | S. cerevisiae deletion strains, locus YLR357W, strain rsc2, hits give low values 0.972 | S. cerevisiae deletion strains, locus YLR370C, strain arc18, hits give low values 0.982 | S. cerevisiae deletion strains, locus YLR371W, strain rom2, hits give low values 0.989 | S. cerevisiae deletion strains, locus YLR384C, strain iki3, hits give low values 0.989 | S. cerevisiae deletion strains, locus YLR418C, strain cdc73, hits give low values 0.95 | S. cerevisiae deletion strains, locus YML016C, strain PPZ1, hits give low values 0.986 | S. cerevisiae deletion strains, locus YML032C, strain rad52, hits give low values 0.966 | S. cerevisiae deletion strains, locus YML120C, strain ndi1, hits give low values 0.981 | S. cerevisiae deletion strains, locus YML124C, strain tub3, hits give low values 0.987 | S. cerevisiae deletion strains, locus YMR058W, strain fet3, hits give low values 1.01 | S. cerevisiae deletion strains, locus YMR078C, strain ctf18, hits give low values 0.974 | S. cerevisiae deletion strains, locus YMR125W, strain sto1, hits give low values 0.936 | S. cerevisiae deletion strains, locus YMR129W, hits give low values 0.982 | S. cerevisiae deletion strains, locus YMR205C, strain PFK2, hits give low values 0.997 | S. cerevisiae deletion strains, locus YMR223W, strain ubp8, hits give low values 1.01 | S. cerevisiae deletion strains, locus YMR231W, strain pep5, hits give low values 0.978 | S. cerevisiae deletion strains, locus YMR263W, strain SAP30, hits give low values 0.976 | S. cerevisiae deletion strains, locus YMR307W, strain GAS1, hits give low values 1.01 | S. cerevisiae deletion strains, locus YNL067W, strain RPL9B, hits give low values 0.977 | S. cerevisiae deletion strains, locus YNL071W, strain lat1, hits give low values 0.98 | S. cerevisiae deletion strains, locus YNL128W, strain TEP1, hits give low values 0.988 | S. cerevisiae deletion strains, locus YNL153C, strain GIM3, hits give low values 0.981 | S. cerevisiae deletion strains, locus YNL175C, strain NOP13, hits give low values 1 | S. cerevisiae deletion strains, locus YNL183C, strain NPR1, hits give low values 0.942 | S. cerevisiae deletion strains, locus YNL197C, strain WHI3, hits give low values 1.01 | S. cerevisiae deletion strains, locus YNL209W, strain ssb2, hits give low values 0.993 | S. cerevisiae deletion strains, locus YNL224C, strain SQS1, hits give low values 1 | S. cerevisiae deletion strains, locus YNL233W, strain BNI4, hits give low values 0.988 | S. cerevisiae deletion strains, locus YNL248C, strain rpa49, hits give low values 0.952 | S. cerevisiae deletion strains, locus YNL250W, strain rad50, hits give low values 0.978 | S. cerevisiae deletion strains, locus YNL271C, strain bni1, hits give low values 0.984 | S. cerevisiae deletion strains, locus YNL298W, strain CLA4, hits give low values 0.985 | S. cerevisiae deletion strains, locus YNL307C, strain MCK1, hits give low values 0.989 | S. cerevisiae deletion strains, locus YNL322C, strain KRE1 (second series), hits give low values 0.971 | S. cerevisiae deletion strains, locus YNL322C, strain KRE1, hits give low values 0.991 and 1.02 | S. cerevisiae deletion strains, locus YNR049C, strain mso1, hits give low values 0.968 | S. cerevisiae deletion strains, locus YNR052C, strain pop2, hits give low values 0.989 | S. cerevisiae deletion strains, locus YOL006C, strain TOP1, hits give low values 0.973 | S. cerevisiae deletion strains, locus YOL012C, strain htz1 0.603 | S. cerevisiae deletion strains, locus YOL147C, strain pex11, hits give low values 0.983 | S. cerevisiae deletion strains, locus YOR001W, strain rrp6, hits give low values 0.986 | S. cerevisiae deletion strains, locus YOR061W, strain CKA2, hits give low values 0.99 | S. cerevisiae deletion strains, locus YOR069W, strain VPS5, hits give low values 0.992 | S. cerevisiae deletion strains, locus YOR070C, strain gyp1, hits give low values 0.99 | S. cerevisiae deletion strains, locus YOR080W, strain dia2, hits give low values 0.975 | S. cerevisiae deletion strains, locus YOR083W, strain WHI5 (second series), hits give low values 1.01 | S. cerevisiae deletion strains, locus YOR083W, strain WHI5, hits give low values 0.928 | S. cerevisiae deletion strains, locus YOR106W, strain vam3, hits give low values 0.966 | S. cerevisiae deletion strains, locus YOR136W, strain idh2, hits give low values 1 | S. cerevisiae deletion strains, locus YOR144C, strain elg1, hits give low values 0.99 | S. cerevisiae deletion strains, locus YOR184W, strain ser1, hits give low values 0.98 | S. cerevisiae deletion strains, locus YOR231W, strain MKK1, hits give low values 0.986 | S. cerevisiae deletion strains, locus YOR265W, strain rbl2, hits give low values 0.99 | S. cerevisiae deletion strains, locus YOR270C, strain vph1, hits give low values 0.981 | S. cerevisiae deletion strains, locus YOR290C, strain snf2, hits give low values 0.97 | S. cerevisiae deletion strains, locus YOR316C, strain cot1, hits give low values 0.987 | S. cerevisiae deletion strains, locus YPL051W, strain arl3, hits give low values 0.991 | S. cerevisiae deletion strains, locus YPL055C, strain LGE1, hits give low values 1 and 1.01 | S. cerevisiae deletion strains, locus YPL078C, strain atp4, hits give low values 0.985 | S. cerevisiae deletion strains, locus YPL106C, strain sse1, hits give low values 0.936 | S. cerevisiae deletion strains, locus YPL240C, strain hsp82, hits give low values 0.991 | S. cerevisiae deletion strains, locus YPL241C, strain CIN2, hits give low values 0.992 and 1.01 | S. cerevisiae deletion strains, locus YPL256C, strain CLN2, hits give low values 0.96 | S. cerevisiae deletion strains, locus YPR119W, strain clb2, hits give low values 0.998 | S. cerevisiae deletion strains, locus YPR141C, strain kar3, hits give low values 0.979 | S. cerevisiae deletion strains, locus YPR163C, strain tif3, hits give low values 0.987 | S. cerevisiae deletion strains, locus YPR167C, strain met16, hits give low values 0.987 | S. cerevisiae deletion strains, strain wtn01, hits give low values 0.95 | S. cerevisiae strains, strain wild type, hits give low values 0.987
